The source of these data is PubChem BioAssay.

SMILES strings stand for the structures. Active and inactive are the calls of the source.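 The calls were made as follows, unless noted: active = visually confirmed hit in the image check and inhibition above 20%; inconclusive = visually confirmed hit but inhibition not above 20%; inactive = no visual hit in the image check.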

Assay [1] can be described thus: inhibitors of TNFa-induced NFkB p65 translocation, primary screen, imaging, HUVEC, MLSMR starter and 10KST1 sets (AID 438;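 active = inhibition above 20% together with a positive visual image hit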;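 also: compound added about 3h40 before a 20 min TNFalpha stimulation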;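 as to inhibition: signal is the nuclear over cytoplasmic p65 intensity ratio per well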). To be noted: HUVEC TNFa-induced p65 nuclear translocation; cell count: measured here: nuclei count (cytotoxicity indicator), at 2.08 µM; inhibition: at 2 µM, stronger effect = higher value, 0% TNFa-plus-vehicle, 100% no-TNFa wells.
Assay [2] can be described thus: inhibitors of mutant huntingtin aggregation, primary screen, imaging, exon1htt(103Q)mCFP cells, high-content imaging (AID 483;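 active = visual image review flags a hit and inhibition of aggregation exceeds 20%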;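 also: compound exposure lasted 3 days before fixation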;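 as to nuclei count: percent of the per-plate median nuclei count of sample wells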). To be noted: exon1htt(103Q)mCFP cell line, aggregate imaging, at 2 µM; inhibition of aggregation: stronger effect = higher value; nuclei count: measured here: cell count, toxicity.
Assay [3] is described as follows: inhibitors of E-selectin induction by TNFa, primary screen, imaging, HUVEC, immunofluorescence, MLSMR starter and 10KST1 sets (AID 487).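 As to inhibition: signal is fraction of cell area covered by stained E-selectin grains.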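 As to nuclei count: 100% = median nuclei count of all wells on the same plate.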 To be noted: HUVEC TNFalpha-induced E-selectin immunofluorescence imaging, at 2 µM; inhibition: stronger effect = higher value; nuclei count: measured here: cell number, toxicity.
Assay [4] has as its target Voltage-gated potassium channel subunit beta-2 (Rattus norvegicus) (UniProt P62483). The assay can be described thus: KvBeta enzyme negative modulators, primary screen, biochemical, NADPH fluorescence (AID 622;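 active = fluorescence slope higher than the sample average by over 3 SD, cut at about -0.22 in these data, passing the limit was not always enough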;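 also: slope of raw intensity against log time taken from 70 to 1610 s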). Conditions: recombinant KvBeta, 4-cyanobenzaldehyde reduction, at 10 µM, stronger effect = higher value.
For assay [5] the target is unchanged. The assay can be described thus: KvBeta positive modulators, primary screen, biochemical, NADPH fluorescence (AID 623;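 active = NADPH fluorescence slope more negative than the mean of all samples by about 3 SD, 99.7% confidence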;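 also: fluorescence intensity change per second fitted from 20 to 320 s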). Conditions: Recombinant KvBeta, NADPH fluorescence decrease slope, 10 min; at 10 µM; stronger effect = lower value.
Assay [6] addresses Alpha-2C adrenergic receptor (Homo sapiens) (UniProt P18825). Description: modulators of alpha2C/GIRK thallium flux, primary screen, cell-based, HEK293 alpha2C/GIRK1/2 (AID 624;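 active = fluorescence slope after compound addition differing from the mean of all screened samples at 99.7% confidence, in either direction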;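 also: slope of fluorescence ratio to pre-addition baseline per second over 15 to 24 s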). Conditions: thallium flux BTC fluorescence, at 10 µM, actives lie on both sides.
The nature of assay [7]: inhibitors of Sendai virus-induced IRF3 signaling, primary screen, TLR/RLR signaling modifier project, cell-based, Sendai virus stimulus, luciferase, 10K MLSCN set (AID 602276;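 active = inhibition at or above 50% at 10 µM; inactive = inhibition below 50%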;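 also: firefly luciferase from ISG56 promoter only with Renilla not read in this screen; 0% = Sendai virus plus DMSO and 100% = medium plus DMSO without virus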). To be noted: HEK293 RL24 IRF3 luciferase reporter, at 10 µM, stronger effect = higher value. For orientation: In a reporter assay the amount or activity of a reporter protein is the signal.
The nature of assay [8]: inhibitors of poly I:C-induced TLR3 signaling, primary screen, cell-based, poly I:C stimulus, luciferase, 10K MLSCN set (AID 602277;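 active = inhibition of the reporter signal at or above 50%; inactive = inhibition below 50%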). Conditions: HEK293-TLR3 RL24 IRF3 luciferase reporter, at 10 µM, stronger effect = higher value.

Sequence of Alpha-2C adrenergic receptor (Homo sapiens) (P18825 whole entry, looked up): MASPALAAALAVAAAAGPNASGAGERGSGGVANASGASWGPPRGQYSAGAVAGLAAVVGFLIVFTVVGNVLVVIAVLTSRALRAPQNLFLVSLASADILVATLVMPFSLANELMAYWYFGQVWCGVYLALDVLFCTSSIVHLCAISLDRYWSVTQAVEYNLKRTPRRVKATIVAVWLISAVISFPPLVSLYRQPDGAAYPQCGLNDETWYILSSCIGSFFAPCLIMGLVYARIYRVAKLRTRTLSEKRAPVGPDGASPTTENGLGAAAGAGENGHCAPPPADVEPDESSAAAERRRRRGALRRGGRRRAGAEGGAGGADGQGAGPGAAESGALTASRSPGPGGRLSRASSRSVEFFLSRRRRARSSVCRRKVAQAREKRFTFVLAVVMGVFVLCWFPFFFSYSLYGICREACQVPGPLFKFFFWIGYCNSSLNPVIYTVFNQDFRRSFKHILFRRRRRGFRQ
Sequence of Voltage-gated potassium channel subunit beta-2 (Rattus norvegicus) (P62483 whole entry, looked up): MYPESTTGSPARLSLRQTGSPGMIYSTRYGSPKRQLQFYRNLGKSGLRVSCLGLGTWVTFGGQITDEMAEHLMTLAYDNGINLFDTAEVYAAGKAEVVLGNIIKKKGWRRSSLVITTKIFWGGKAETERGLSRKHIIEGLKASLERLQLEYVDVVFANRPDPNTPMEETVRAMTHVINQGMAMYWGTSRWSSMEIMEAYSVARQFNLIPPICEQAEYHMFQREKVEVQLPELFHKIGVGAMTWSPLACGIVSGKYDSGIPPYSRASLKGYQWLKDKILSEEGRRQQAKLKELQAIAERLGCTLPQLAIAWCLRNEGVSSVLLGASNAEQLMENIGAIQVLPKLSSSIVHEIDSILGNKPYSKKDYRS

Take `COc1ccc(CNS(=O)(=O)c2ccc3oc(C(=O)O)c(C)c3c2)cc1`: the cell count in assay [1] amounted to 624. Further, the inhibition in assay [1] is -4.4% (inactive); in assay [3], -31.4% (inactive); in assay [7], 15.6% (inactive); in assay [8] it was 20.3% (inactive). Also, in assay [2], the inhibition of aggregation was -6% (inactive). The nuclei count in assay [2] was 75.2%; in assay [3], 114%. Moreover, the fluorescence slope in assay [4] was -0.466 (inactive). The NADPH fluorescence slope in assay [5] was 8.2e-05 (inactive). The slope in assay [6] is 0.00607 (inactive).

As to `Clc1ccc(OCCCn2cncn2)cc1Cl`, in assay [1], the cell count is 432. Also, the inhibition in assay [1] is 3.4% (inactive); in assay [3], 7.8% (inactive); in assay [7], 10.6% (inactive); in assay [8], -19.6% (inactive). In assay [2], the inhibition of aggregation is 21.2% (inactive). Besides, the figures for the nuclei count in assay [2] and in assay [3] were 99.2% and 94.7%, respectively. Further, the fluorescence slope in assay [4] was -0.523 (inactive). Further, the NADPH fluorescence slope in assay [5] was 5.3e-06 (inactive). Besides, the slope in assay [6] was 0.00702 (inactive).

With `CCOc1ccc(CCN2C(=O)C3C4C=CC(C4)C3C2=O)cc1OCC` (centres undefined), the cell count in assay [1] is 626. The inhibition in assay [1] was 2.9% (inactive); in assay [3], -51.4% (inactive); in assay [7] it was 16.8% (inactive); in assay [8], 36.6% (inactive). Moreover, the inhibition of aggregation in assay [2] is -33.6% (inactive). The results for the nuclei count in assay [2] and in assay [3] were 134% and 112%, respectively. Also, the fluorescence slope in assay [4] was -0.551 (inactive). Further, the NADPH fluorescence slope in assay [5] is -1.1e-05 (inactive). The slope in assay [6] is 0.00791 (inactive).

Turning to `Cc1cc(C)n2c(SCC(=O)Nc3cc(C)on3)nnc2n1`, the cell count in assay [1] was found to be 335. The inhibition in assay [1] was -14.1% (inactive); in assay [3], 3.6% (inactive); in assay [7], 11% (inactive); in assay [8] it was 22.4% (inactive). The inhibition of aggregation in assay [2] is 2.1% (inactive). The nuclei count in assay [2] worked out at 71.2%; in assay [3], 100%. In addition, in assay [4], the fluorescence slope was -0.555 (inactive). For the same molecule, the NADPH fluorescence slope in assay [5] was -2.2e-05 (inactive). In addition, the slope in assay [6] was 0.00561 (inactive).

As for `COC(=O)C1=C(C)Nc2ncnn2C1c1ccc(C)o1` (centres undefined), the cell count in assay [1] is 620. The inhibition in assay [1] was 4.7% (inactive); in assay [3], 9.8% (inactive); in assay [7], -15.9% (inactive); in assay [8] it was -6.27% (inactive). Besides, in assay [2], the inhibition of aggregation was -58.3% (inactive). Moreover, the nuclei count in assay [2] is 95.5%; in assay [3] it was 108%. For the same molecule, the fluorescence slope in assay [4] was -0.581 (inactive). Besides, the NADPH fluorescence slope in assay [5] was -8.1e-06 (inactive). Further, the slope in assay [6] is 0.0055 (inactive).

Take `O=C(Cn1cnc2c(cnn2-c2ccc(F)cc2)c1=O)N1CCN(c2ccccc2)CC1`: the cell count in assay [1] came to 341. Further, the inhibition was -6% (inactive) in assay [1], -79.8% (inactive) in assay [3], 4.22% (inactive) in assay [7] and 8.47% (inactive) in assay [8]. The inhibition of aggregation in assay [2] was -0.4% (inactive). Besides, the nuclei count in assay [2] came to 90.7%; in assay [3] it was 108%. Moreover, the fluorescence slope in assay [4] was -0.506 (inactive). The NADPH fluorescence slope in assay [5] was -2.6e-06 (inactive). Besides, the slope in assay [6] is 0.00638 (inactive).

As for `Cc1ccc(C)c(N2CCN(CCCNC(=O)Cn3cc4c(n3)CCCCC4)CC2)c1`, the cell count in assay [1] amounted to 771. Besides, the inhibition in assay [1] is -4.3% (inactive); in assay [3], -60.6% (inactive); in assay [7], 7.36% (inactive); in assay [8], 19% (inactive). The inhibition of aggregation in assay [2] was -55.1% (inactive). The results for the nuclei count in assay [2] and in assay [3] were 114% and 110%, respectively. Moreover, the fluorescence slope in assay [4] is -0.619 (inactive). Besides, the NADPH fluorescence slope in assay [5] is -3.7e-05 (inactive). In assay [6], the slope is 0.00461 (inactive).

In the case of `NS(=O)(=O)c1ccc(CCNC(=O)CCC2COc3ccccc3O2)cc1` (centres undefined), the cell count in assay [1] is 535. For the same molecule, the inhibition in assay [1] was -8.3% (inactive); in assay [3], -20.9% (inactive); in assay [7] it was 15.7% (inactive); in assay [8], 18.3% (inactive). Also, the inhibition of aggregation in assay [2] is -5.3% (inactive). In addition, the nuclei count was determined as 98.4% in assay [2] and 90.3% in assay [3]. The fluorescence slope in assay [4] was -0.564 (inactive). Besides, the NADPH fluorescence slope in assay [5] is 3.4e-06 (inactive). The slope in assay [6] is 0.00562 (inactive).

Take `O=C(c1ccc2ccccc2n1)N1CCN(c2ccccc2)CC1`: the cell count in assay [1] was 874. Further, the inhibition was 0% (inactive) in assay [1], -78.3% (inactive) in assay [3], -18.5% (inactive) in assay [7] and -4.71% (inactive) in assay [8]. For the same molecule, the inhibition of aggregation in assay [2] is -15% (inactive). Also, the nuclei count turned out to be 107% in assay [2] and 142% in assay [3]. In assay [4], the fluorescence slope is -0.476 (inactive). In addition, in assay [5], the NADPH fluorescence slope was 9.7e-06 (inactive). For the same molecule, the slope in assay [6] was 0.00614 (inactive).

As for `Cc1nnc(SCCn2c(N3CCC(Cc4ccccc4)CC3)nc3c2c(=O)[nH]c(=O)n3C)s1`, in assay [1], the cell count turned out to be 432. The inhibition in assay [1] is -1.1% (inactive); in assay [3], -2.5% (inactive); in assay [7] it was 1.88% (inactive); in assay [8], 20.9% (inactive). The inhibition of aggregation in assay [2] is -91.9% (inactive). The nuclei count was found to be 79.6% in assay [2] and 104% in assay [3]. In addition, the fluorescence slope in assay [4] is -0.54 (inactive). In assay [5], the NADPH fluorescence slope was 3.5e-06 (inactive). Moreover, in assay [6], the slope was 0.00468 (inactive).

With `CCOC(=O)C1=C(C)NC(=O)NC1c1ccc(Br)s1` (centres undefined), in assay [1], the cell count worked out at 516. Besides, the inhibition in assay [1] is 1.2% (inactive); in assay [3] it was 28.9% (inactive); in assay [7], 11.8% (inactive); in assay [8] it was 12.6% (inactive). Besides, the inhibition of aggregation in assay [2] is 5.5% (inactive). In addition, the nuclei count in assay [2] amounted to 105%; in assay [3], 104%. For the same molecule, the fluorescence slope in assay [4] is -0.502 (inactive). In addition, the NADPH fluorescence slope in assay [5] was -6.2e-05 (inactive). In addition, the slope in assay [6] is 0.00543 (inactive).

In the case of `CC(=O)c1ccc2c3c(cccc13)C(=O)N(c1c(C)nn(C)c1C)C2=O`, in assay [1], the cell count stood at 655. In addition, the inhibition in assay [1] was -4.4% (inactive); in assay [3] it was -14% (inactive); in assay [7], 6.92% (inactive); in assay [8], -10.1% (inactive). Further, in assay [2], the inhibition of aggregation was -24.6% (inactive). Also, the nuclei count in assay [2] is 108%; in assay [3] it was 97.5%. Further, the fluorescence slope in assay [4] is -0.633 (inactive). The NADPH fluorescence slope in assay [5] was -5.6e-06 (inactive). Moreover, in assay [6], the slope was 0.00453 (inactive).

Consider `O=C1CCCCCC1C1(O)C(=O)Nc2ccccc21` (centres undefined), for which, in assay [1], the cell count was 349. For the same molecule, the inhibition in assay [1] is 10% (inactive); in assay [3], -26.3% (inactive); in assay [7], 9.01% (inactive); in assay [8], 29% (inactive). In assay [2], the inhibition of aggregation is -6% (inactive). Further, the results for the nuclei count in assay [2] and in assay [3] were 101% and 116%, respectively. In addition, in assay [4], the fluorescence slope is -0.424 (inactive). In addition, in assay [5], the NADPH fluorescence slope is 4e-05 (inactive). For the same molecule, the slope in assay [6] is 0.00358 (inactive).

Regarding `CC(C)CNS(=O)(=O)c1ccc(CCC(=O)NCc2ccco2)cc1`, the cell count in assay [1] amounted to 572. Also, the inhibition was 33.1% (active) in assay [1], -57.5% (inactive) in assay [3], 11.1% (inactive) in assay [7] and 14.7% (inactive) in assay [8]. Besides, in assay [2], the inhibition of aggregation is 7% (inactive). Also, the values for the nuclei count in assay [2] and in assay [3] were 85% and 137%, respectively. Besides, in assay [4], the fluorescence slope is -0.511 (inactive). Further, the NADPH fluorescence slope in assay [5] is 1.9e-05 (inactive). In addition, the slope in assay [6] was 0.00549 (inactive).

In general, inhibition refers to the change of the read-out against control, counted positive when it falls.
